Experimental data reported in the supplement of paper PMC9334596.
Several values for one entry are separate records, joined by “and”; a condition that tells them apart may be missing. Equal entries are not always repeated. Over roughly 5,300 compounds, “PER2::LUC luminescence relative to vehicle control” has its median near 0.96; the highest 2% begin near 1.3. The sample as a whole holds a higher share of the highest values than the screen did.

Tested on: mPer2Luc MEF
Experiment: PER2::LUC luminescence relative to vehicle control (fold of vehicle); higher = higher PER2::LUC reporter signal
Conditions: 10 µM
Procedure, shortened: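 Each value gives PER2::LUC luminescence as fold of vehicle control, measured with the ONE-Glo luciferase assay system in mouse embryonic fibroblasts carrying the mPer2Luc reporter. Cells grown in DMEM with 10% FBS at 37 °C and 5% CO2 were seeded at ~3000 per well in 384-well plates. Library compounds were added at 10 μM 48 h later, and readings were taken 24 h and 30 h after treatment.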

SMILES | PER2::LUC luminescence (time after treatment 24 h) | PER2::LUC luminescence (time after treatment 30 h)
CC1(C)CC(NC(=O)C(=O)Nc2ccc(Br)cc2)CC(C)(C)N1 | 0.875 | 0.928
C[Si](C)(C)CCOCn1ccc2c(-c3cn[nH]c3)ncnc21 | 1.11 | 1.03
N=C(N/N=C/c1ccc(Cl)cc1)N/N=C/c1ccc(Cl)cc1 | 0.996 | 0.988
O=C(/C=C/c1ccccc1)c1ccc(O)cc1 | 1.33 | 1.48
Clc1ccc(N/N=C(/c2ccccc2)c2ccccn2)nc1 | 0.832 | 0.785
NCCCCCCCCCCNCCCN | 0.962 | 0.892
COc1cc(O)c(C(=O)/C=C/c2ccc(OC)c(O)c2)c(OC)c1 | 1.08 | 1
Cc1c(OCC(F)(F)F)ccnc1C[S+]([O-])c1nc2ccccc2[nH]1 (configuration not stated) | 1.17 | 1.67
O=c1cc(-c2ccc(O)c(O[C@@H]3O[C@H](CO)[C@@H](O)[C@H](O)[C@H]3O)c2)oc2cc(O[C@@H]3O[C@H](CO)[C@@H](O)[C@H](O)[C@H]3O)cc(O)c12 | 1.07 | 1.04
OCc1cc2c(cn1)[nH]c1ccccc12 | 0.851 | 0.873
N[C@H](CCC(=O)O)C(=O)O | 1.1 | 1.01
O=c1oc2ccc(O)cc2c2c1NCCC2 | 0.764 | 1.05
CC(C)(C)c1ccc(S(=O)(=O)Nc2ccc(-n3ccnc3)cc2)cc1 | 1.15 | 1.26
CC(=O)OC1CCC2(C)C(=CCC3C2CCC2(C)C(C(C)CCCC(C)C)CCC32)C1 (configuration not stated) | 1.04 | 0.938
CC1(C)S[C@@H]2[C@H](NC(=O)C(C(=O)O)c3ccccc3)C(=O)N2[C@H]1C(=O)O (some centres not stated) | 1.05 | 1.03
O=c1cc(-c2cc(O)c(O)c(O)c2)oc2cc(O)cc(O)c12 | 0.957 | 0.941
CN(c1nccc(=O)[nH]1)C1CCN(c2nc3ccccc3n2Cc2ccc(F)cc2)CC1 | 1.07 | 1.45
CCN(CC)CCNC(=O)COc1ccc(OC)cc1 | 1.38 | 1.49
COc1ccc(-c2cc(=O)c3c(OC)c(OC)c(OC)c(OC)c3o2)cc1OC | 0.626 | 0.784
COc1ccc(C(=O)/C=C/c2ccccc2)cc1 | 1.25 | 1.28
CCCCOC(=O)OCCCC | 1 | 1.02
O=C(O)c1ccc2nc(-c3cc(Cl)cc(Cl)c3)oc2c1 | 1.42 | 1.43

SMILES | PER2::LUC luminescence (time after treatment 24 h) | PER2::LUC luminescence (time after treatment 30 h)
COc1ccc2nc(/C=C/c3cccc([N+](=O)[O-])c3)n(-c3ccc(C(=O)O)cc3)c(=O)c2c1 | 1.05 | 1.01
C[C@]12CC[C@@H]3c4ccc(O)cc4CC[C@H]3[C@@H]1C[C@H](O)[C@@H]2O | 1.07 | 0.987
C[C@@H]1O[C@@H](OC[C@H]2O[C@@H](OCCc3ccc(O)c(O)c3)[C@H](O)[C@@H](O[C@@H]3O[C@@H](C)[C@H](O)[C@@H](O)[C@H]3O)[C@@H]2OC(=O)/C=C/c2ccc(O)c(O)c2)[C@H](O)[C@H](O)[C@H]1O | 1.09 | 0.982
O=C(O)CCc1c(C(=O)O)[nH]c2cc(Cl)cc(Cl)c12 | 1.03 | 0.901
NC(=O)c1cccc(NC(=O)/C=C/c2c[nH]c3ccccc23)c1 | 1.08 | 1.06
COc1cc2ncnc(Nc3cccc(Cl)c3)c2cc1OC | 0.991 and 0.715 | 0.978 and 0.705
COc1ccc(C2=N[C@@H](c3ccc(Cl)cc3)[C@@H](c3ccc(Cl)cc3)N2C(=O)N2CCNC(=O)C2)c(OC(C)C)c1 (racemic) | 0.971 | 0.948
O=Nc1c(O)[nH]c2c(Cl)c(Cl)ccc12 | 1.05 | 1.07
O=C1CN(/N=C/C=C/c2ccc([N+](=O)[O-])o2)C(=O)N1 | 1.04 | 1.01
C[C@@H]1CCNC(=O)c2cc3ccc(C(=O)Nc4nc5ccccc5n4CCCN(C)C)cc3n21 | 0.548 | 0.586
Cn1c([N+](=O)[O-])cnc1COC(N)=O | 1.15 | 1.27
COC(=O)C1=CO[C@@H](O[C@@H]2O[C@H](CO)[C@@H](O)[C@H](O)[C@H]2O)[C@H]2[C@@H]1C(=O)C[C@@H]2C | 0.968 | 0.979
COc1ccc(-c2cc(=O)c3c(O)c(OC)c(OC)c(OC)c3o2)cc1 | 1.03 | 1.16
C=CCCCCCCCCCCCC(O)CC(O)CO (configuration not stated) | 0.967 | 0.789
COc1ccc(-c2cc(=O)c3ccccc3o2)cc1 | 1.72 | 1.29
COc1ccnc(C[S+]([O-])c2nc3cc(-n4cccc4)ccc3[nH]2)c1C (configuration not stated) | 1.07 | 1.05
CC1(C)C=Cc2cc3ccc(=O)oc3cc2O1 | 1.26 | 1.48
O=C1C[C@@H](c2ccc(O)cc2)Oc2cc(O)cc(O)c21 | 1.46 | 1.25
C[C@@H]1O[C@@H](O[C@H]2[C@H](Oc3cc(O)c4c(=O)c(O)c(-c5ccc(O)cc5)oc4c3)O[C@H](CO)[C@@H](O)[C@@H]2O)[C@H](O)[C@H](O)[C@H]1O | 1.24 | 0.968
CCC(=O)OCC(=O)[C@@]1(OC(=O)CC)[C@@H](C)C[C@H]2[C@@H]3CCC4=CC(=O)C=C[C@]4(C)[C@@]3(F)[C@@H](O)C[C@@]21C | 0.454 and 0.475 | 1.01 and 0.98
COc1ccc(-c2cc(=O)c3c(OC(C)=O)cc(OC(C)=O)cc3o2)cc1 | 1.25 | 1.3
CC(=O)Nc1ccc(C(=O)O)cc1 | 1.03 | 0.901

SMILES | PER2::LUC luminescence (time after treatment 24 h) | PER2::LUC luminescence (time after treatment 30 h)
CC(C)CCNC(=O)c1ccc2c(c1)nc(Nc1n[nH]c3ccc(-c4ccccc4OC(F)(F)F)cc13)n2C1CCC(O)CC1 (configuration not stated) | 0.526 | 0.553
CN1CC(=O)N=C1NC(=O)Nc1cccc(Cl)c1 | 0.949 | 1.1
O=C(Oc1ccccc1C(=O)O)c1ccccc1O | 1.15 and 0.613 | 1.16 and 0.995
O=C(O)/C=C/c1ccc(O)c(O)c1/C(=C\c1ccc(O)c(O)c1)C(=O)O | 1.15 | 1.02
O=c1c(-c2ccc(O)cc2)coc2cc(O)cc(O)c12 | 1.07 | 1.06
O=C(O)CC1CC(c2ccccc2)=NO1 (configuration not stated) | 0.994 and 1.06 | 0.948 and 1.15
O=c1c(O)c(-c2ccccc2)oc2cc(O)ccc12 | 1.13 | 1.18
Cc1cc2nc3c(=O)[nH]c(=O)nc-3n(C[C@H](O)[C@H](O)[C@H](O)COP(=O)(O)O)c2cc1C | 1.22 | 0.887
NS(=O)(=O)C#Cc1ccccc1 | 1.18 | 0.903
Cc1c2c(c(O)c3c(O)cccc13)C(=O)O[C@@H]2[C@@H]1[C@H](O)C(=O)C(C(N)=O)=C(O)[C@H]1N(C)C [Alpha-APO-OXYTETRACYCLINE] | 0.979 | 0.958
COc1cc(-c2nc3ccccc3s2)ccc1O | 1.37 | 1.5
COc1ccc(/C=C/C(=O)c2ccc(O)cc2O)cc1 | 1.51 | 1.56
C=CCO/N=C1\c2ccccc2-c2nc(C#N)c(C#N)nc21 | 0.778 | 0.699
CCCCN(CCCC)S(=O)(=O)c1ccc(C(=O)O)cc1 | 0.899 | 1.04
NCC(O)COc1cccc2ccccc12 (configuration not stated) | 0.637 | 0.588
COc1ccc2c(c1)C[C@H](C(=O)Nc1ccc(-c3cn[nH]c3)cc1OCCN(C)C)CO2 | 0.472 | 0.452
Nc1nc(NC2CC2)c2ncn([C@H]3C=C[C@@H](CO)C3)c2n1 | 1.23 and 1.48 | 1.32 and 1.75
Cc1cccn2c(=O)c(C=C(C#N)c3nc4ccccc4s3)c(Oc3ccc(F)cc3)nc12 | 0.941 | 0.942
Cc1cccc(C#Cc2ccccc2)n1 | 1.56 and 1.59 and 1.5 | 1.16 and 1.75 and 1.47
CCCNC[C@]1(O)[C@H](C)O[C@@H](O[C@H]2[C@H](C)[C@@H](O[C@@H]3O[C@H](C)C[C@H](N(C)C)[C@H]3O)[C@](C)(O)C[C@@H](C)CN[C@H](C)[C@@H](O)[C@](C)(O)[C@@H](CC)OC(=O)[C@@H]2C)C[C@@]1(C)OC | 1.05 | 0.881
O=C(NCCN1CCOCC1)c1ccc(Cl)cc1 | 1.09 and 1.08 | 0.965 and 1.2
CC(C)c1c2cc(-c3ccnc(NC4CCC(NC5CCOCC5)CC4)n3)ccc2nn1C (configuration not stated) | 0.008 | 0.002

SMILES | PER2::LUC luminescence (time after treatment 24 h) | PER2::LUC luminescence (time after treatment 30 h)
CCOC(=O)c1cc(OC)c(OC)cc1NC(=O)c1cc(OC)c(OC)c(OC)c1 | 1.08 | 1.16
CC(=O)Nc1ccc(NC(=S)NC(=O)c2ccc(C(C)(C)C)cc2)cc1 | 0.812 | 0.973
C/C1=C/CCC(C)(O)/C=C\C(C(C)C)C(OC(=O)c2ccc(O)cc2)C1 (configuration not stated) | 1.06 | 1.07
O=C(O)c1cc(=O)c2cc(Cl)ccc2[nH]1 | 0.977 | 0.883
O=c1ncc(F)c[nH]1 | 0.979 | 0.911
CC(CC(=O)O)C(N)C(=O)O (racemic) | 0.979 | 0.922
O=c1c(-c2ccc(O)cc2)coc2cc(O[C@@H]3O[C@H](CO)[C@@H](O)[C@H](O)[C@H]3O)ccc12 | 1.25 | 1.39
COc1c(O)cc(O)c2c(=O)cc(-c3ccccc3)oc12 | 1.03 | 1.02
N[C@@]1(C(=O)O)CN[C@@H](C(=O)O)C1 | 0.997 | 0.949
CN(C)[C@@H]1c2onc(OCc3ccccc3)c2C(=O)[C@@]2(O[Si](C)(C)C(C)(C)C)C(=O)C=CC[C@@H]12 | 0.723 | 0.75
CC[C@H](C)[C@H]1O[C@]2(C=C[C@@H]1C)C[C@@H]1C[C@@H](C/C=C(\C)[C@@H](O[C@H]3C[C@H](OC)[C@@H](O[C@H]4C[C@H](OC)[C@@H](O)[C@H](C)O4)[C@H](C)O3)[C@@H](C)/C=C/C=C3\CO[C@@H]4[C@H](OC)C(C)=C[C@@H](C(=O)O1)[C@]34O)O2 | 0.767 | 0.843
CCCCC/C=C\CCC(=O)N[C@H]1[C@H](Oc2c3cc4cc2Oc2ccc(cc2Cl)[C@@H](O[C@@H]2O[C@H](CO)[C@@H](O)[C@H](O)[C@H]2NC(C)=O)[C@@H]2NC(=O)[C@H](NC(=O)[C@@H]4NC(=O)[C@H]4NC(=O)[C@@H](Cc5ccc(c(Cl)c5)O3)NC(=O)[C@H](N)c3ccc(O)c(c3)Oc3cc(O)cc4c3)c3ccc(O)c(c3)-c3c(O[C@H]4O[C@H](CO)[C@@H](O)[C@H](O)[C@@H]4O)cc(O)cc3[C@@H](C(=O)O)NC2=O)O[C@H](CO)[C@@H](O)[C@@H]1O | 0.886 | 0.953
CN1CCc2ccccc2Cc2[nH]c3ccccc3c2CC1 | 1.11 | 0.824
N#CC[C@H](C1CCCC1)n1cc(-c2ncnc3[nH]ccc23)cn1 | 0.99 | 1.13
CCOc1ccc(-n2c(C(C)N(Cc3cccnc3)C(=O)Cc3ccc(OC(F)(F)F)cc3)nc3ncccc3c2=O)cc1 (configuration not stated) | 0.97 | 0.944
CC1(C)O[C@@H]2C[C@H]3[C@@H]4C[C@H](F)C5=CC(=O)C=C[C@]5(C)[C@@]4(F)[C@@H](O)C[C@]3(C)[C@]2(C(=O)CO)O1 | 0.902 | 1.15
COc1cc2ncnc(N(C)c3cccc(Br)c3)c2cc1OC | 0.83 | 0.741
OCc1ccc(-c2ccc(-c3ccc(CO)s3)o2)s1 | 1.48 | 1.62
COc1cccc2oc(-c3ccccc3)cc(=O)c12 | 1.41 | 1.43
COc1ccc(C2C(=O)c3ccccc3C2=O)cc1 | 1.08 | 1.36
